Consider 23 molecules from PubChem BioAssay AID588692 (Broad Institute, 2011).

Screen size: about 360,000 compounds; about 830 (0.23%) were called active. The entries come from a sample that favours actives as a whole. Values without a mark were called inactive.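 Rule for the calls: active = mean luciferase reporter signal, scaled so untreated is 0 and the glycosylation-blocking control 100, at or above a set limit in every replicate; inconclusive = mean reaches the limit but not every replicate does; inactive = mean below the limit.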

The nature of this experiment: increase of ERlucT glycosylation luciferase signal, primary screen, N-linked glycosylation inhibitor project, D54 ERlucT cells, luminescence, set 2 (AID 588692).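 Note: luciferase carries N-glycosylation sites so blocking glycosylation raises the light; 0% = median of neutral control wells and 100% = median of 100 nM tunicamycin wells.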 The settings on record: 24 h, at 12.5 µM, hits give high values, percent of 100 nM tunicamycin response.
Regarding `CC1CCCC(NC(=O)c2cc(-c3ccncc3)nc3ccccc23)C1C` (stereo not drawn), the reporter increase was 0.382%. With `Cc1ccc(C)c(NC(=O)C2Cc3ccccc3CN2C(=O)OCc2ccccc2)c1` (stereo not drawn) the figure was -1.83%. With `CCCNC(=O)C1(C)CCCN(C(=O)c2cccc(OC(C)=O)c2C)C1` (stereo not drawn) the figure was -0.136%. With `O=C(CNCc1ccco1)Nc1cc(S(=O)(=O)N2CCOCC2)ccc1N1CCCC1`, the reporter increase is 2.55%. Turning to `CC12CN(Cc3ccccc3)CC(C)(CN(Cc3ccccc3)C1)C2=NO`, the reporter increase was -0.263%. The result for `C=CCn1c(SCC(=O)NCC2CCCO2)nc2sc(C)c(C)c2c1=O` (stereo not drawn) reads -1.1%; that for `COCCN(CCOC)S(=O)(=O)c1ccc(C(=O)Nc2nc3c(s2)CCc2ccccc2-3)cc1`, -0.048%. As to `COc1cccc(CNC(=O)Cn2c(=O)oc3cc(S(=O)(=O)N4CCCCC4)ccc32)c1`, the reporter increase was -0.785%.

Consider `c1ccc2cc3c(NCCN4CCOCC4)ccnc3cc2c1`, for which the reporter increase is 102% (active). The result for `CSc1ncnc2c1ncn2CCCNCc1ccco1` reads -1.13%.

As for `O=C(Nc1ccc(Cl)cc1)C1Cc2c(-c3ccc4c(c3)OCO4)ccnc2O1` (stereo not drawn), the reporter increase is 1.69%. The result for `CC(=O)c1ccc(S(=O)(=O)NC2CC(=O)N(c3ccc4c(c3)OCCO4)C2)cc1` (stereo not drawn) reads 0.667%; that for `O=C(NCN1CCN(CCO)CC1)c1cnccn1`, 1.41%; that for `CC(=O)c1ccc(S(=O)(=O)NCCC(=O)N2CCN(c3ccccn3)CC2)cc1`, -0.855%. For the molecule `CC(=O)Nc1ccc(SCC(=O)NC(=O)c2ccc(Cl)cc2)cc1`, the reporter increase is -6.32%. With `Cc1ccc(NNC(=O)c2cccs2)cc1Cl` the figure was 1.56%; with `O=C(CCNS(=O)(=O)c1ccccc1)NCCSc1ccc(Br)cc1`, 2.32%. With `CN1CCN(Cc2nc3c(c(=O)n(C)c(=O)n3C)n2Cc2cccc3ccccc23)CC1` the figure was -0.438%. With `CCOC(=O)[C@H]1[C@H]2COc3ccc(OC)cc3[C@@H]2N2C(=O)c3ccc(F)cc3NC(=O)[C@@]12C` the figure was 7.58%; with `Cc1ccc2nc(SCc3nnc(-c4ccccc4[N+](=O)[O-])o3)c(C#N)cc2c1`, 35.7% (active). Turning to `CCN(CC)CCNCC(=O)Nc1ccc(Oc2ccccc2)cc1`, the reporter increase is 0.423%. With `O=C(CN1C(=O)NC2(CCc3ccccc32)C1=O)NC1CCCCC1` (stereo not drawn) the figure was 3.09%; with `Cc1ccccc1NC(=O)c1ccc(COc2ccc3c(C)cc(=O)oc3c2)cc1`, -2.09%.
